From PubChem BioAssay
Bfl-1 A1 inh: caspase 3/7 activation in MEF A1-2A-BIM cells, primary screen, A1 inhibitor project, cell-based, luminescence, HTS; Caspase-Glo 3/7 luminescence, 3 h; percent of clofoctol response, vehicle zero; caspase activation, % (no concentration beside the values); hit rate 0.066% among 330,000;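 active = over half of replicate activation scores above 10%, or exactly half above 10 with the replicate mean above 10; inconclusive = replicate mean below 10 yet half the replicates above 10; inactive = over half of replicates below 10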
dFosB activator: activators of delta FosB homodimer, primary screen, biochemical, fluorescence polarization, TAMRA-CDK5 oligo, single point | Protein FosB (Mus musculus), P13346 | purified delta FosB; percent of positive-control signal above neutral wells | activation, % at 25 µM | hit rate 0.99% among 340,000;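 active = mean activation above about 17%, with every replicate also reaching it, limit read from the data, passing the limit was not always enough; inconclusive = only one of the two conditions met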
Target sequence (P13346 whole entry, looked up): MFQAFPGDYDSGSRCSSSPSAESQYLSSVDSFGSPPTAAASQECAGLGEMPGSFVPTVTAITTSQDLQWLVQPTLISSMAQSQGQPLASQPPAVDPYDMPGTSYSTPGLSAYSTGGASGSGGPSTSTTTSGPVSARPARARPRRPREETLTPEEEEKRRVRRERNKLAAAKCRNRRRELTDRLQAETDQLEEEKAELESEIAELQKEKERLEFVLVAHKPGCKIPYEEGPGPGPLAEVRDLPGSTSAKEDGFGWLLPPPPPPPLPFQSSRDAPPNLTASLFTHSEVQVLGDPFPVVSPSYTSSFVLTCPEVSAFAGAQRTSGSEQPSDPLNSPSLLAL
Vif inh: HIV Vif self-association inhibitors, primary screen, imaging, HEK293T, single point; HEK293T cells, Vif self-association by quenched fluorescence, 24 h; inhibition, % at 7.49 µM; hit rate 0.35% among 340,000; AID 602346, 2012; in the data active = inhibition above about 50%, passing the limit was not always enough; inconclusive = no clear call, values can overlap the other calls; inactive = below about 31%
GSIS activator: GLuc luminescence reporter in INS-1E cells, primary screen for activators of glucose-dependent secretion of insulin | AID 743287, 2014 | activation, % at 16.6 µM | hit rate 0.61% among 370,000 | INS-1E GLuc reporter insulin secretion, 2-3 h;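 active = lowest replicate activation of at least 40%, so every replicate reaches that level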;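 note: 0% = median of neutral control wells and 100% = median of IBMX positive control wells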
Neddylation inh: inhibitors of cullin neddylation, primary screen, biochemical, TR-FRET, uHTS, NAE and Ubc12; hit rate 0.58% among 360,000; inhibition, % at 25 µM; NEDD8-conjugating enzyme Ubc12 (Homo sapiens) + NEDD8-activating enzyme E1 regulatory …; in the data active = inhibition above about 36%
* marks the source's active call; other numbers are inactive results; ? = inconclusive; · = no result shown; ! = not active in a repeat. Rows were chosen to be rich in hits. Some 1.9% of all compounds tested hit in one or more screens of this group.

SMILES	Bfl-1 A1 inh	dFosB activator	Vif inh	GSIS activator	Neddylation inh
C[C@H]1CN([C@@H](C)CO)S(=O)(=O)c2ccc(C#CC3CCCC3)cc2O[C@@H]1CN(C)S(C)(=O)=O	·	·	·	-16.7	·
COCCn1c(SCC(=O)Nc2ccccc2OC)nc2c([nH]c3ccccc32)c1=O	0.1	5.2	-14.0	24.6	14.3
Cc1cc(C)c2c(N)c3cccc(C)c3nc2n1	1.8	49.3*	·	·	·
COc1ccc(/C=C2\SC(=O)N(CCC(=O)Nc3ccccc3)C2=O)cc1OC	-0.6	3.9	5.5	53.2*	-40.3
CNC[C@@H]1Oc2c(NS(=O)(=O)c3c(C)noc3C)cccc2C(=O)N([C@H](C)CO)C[C@H]1C	·	·	·	7.8	·
CC(=O)N1[C@@H](CO)[C@@H]2c3ccccc3N(C(=O)c3ccccc3)C[C@@H]21	·	·	·	14.2	·
O=C(N/N=C/c1ccc(OC(=O)c2ccccc2)cc1)c1cccc(O)c1	0.7	-4.1	-1.3	-12.8	-0.6
O=C(C[C@H]1CC[C@@H](NC(=O)Nc2ccccc2F)[C@H](CO)O1)NCc1ccccc1	·	·	·	6.5	·
O=C(/C=C/c1ccco1)Nc1ccc(C(=O)N2CCOCC2)cc1	-0.7	-8.1	-12.4	17.0	-10.3
FC(F)(F)c1cccc(CN2[C@@H]3CNC[C@H]2C3c2ccc(-c3ccncc3)cc2)c1 (stereo partly specified)	·	·	·	-3.8	·
O=C(OCC(=O)c1c[nH]c2ccccc12)c1ccco1	0.6	-6.5	14.3	·	-5.4
O=C(CCN1CCCCC1)NCC[C@H]1CC[C@@H](NC(=O)c2ccc(F)cc2)[C@@H](CO)O1	·	·	·	-4.9	·
FC(F)(F)c1cc(CCN2CCNC[C@@H]2Cc2ccccc2)cc(C(F)(F)F)c1	-0.5	-26.4	·	191.1*	-0.5
COc1ccc(C[C@H]2CCn3cc(nn3)COCCCNC2=O)cc1	·	·	·	-0.9	·
C[C@H](NC(=O)c1nc[nH]c1C(=O)N[C@@H](C)C(=O)OCc1ccccc1)C(=O)OCc1ccccc1	0.1	-0.8	67.7*	-4.8	-9.7
CCCC1(C2CCCC2)NC(=O)NC1=O (stereo unspecified)	·	3.1	96.8*	-3.9	2.8
COc1cccc(/C=C2/SC(=S)N(CC(=O)NNC(=O)c3ccccc3O)C2=O)c1	-0.3	21.1*	?	10.7	-7.4
CC1=C(/C=C/C(C)=C/C=C/C(C)=C/C(=O)Nc2ccc(O)cc2)C(C)(C)CCC1	0.2	-11.6	50.3*!	152.7*	-0.9
Cc1ccccc1Nc1nc(N)nc(CCl)n1	0.9	4.1	104.1*	·	3.6
CC(C)(C)c1ccc(-c2cc(NC(=O)Cc3c[nH]c4ccccc34)ccc2Nc2cccnc2)cc1	·	·	·	57.4*	·
C[C@H](CO)N1C[C@H](C)[C@H](CN(C)C(=O)Nc2cccc3ccccc23)Oc2ccc(NC(=O)C3CC3)cc2CC1=O	·	·	·	5.0	·
O=C(O)c1ccc(-n2nnnc2SCc2cccc(Br)c2)cc1	0.1	-12.2	2.3	63.1*	8.1
COc1ccc(NC(=O)CSc2ncnc3c2nnn3-c2ccc(F)cc2)c(OC)c1	-1.3	-10.2	-0.9	1.2	-6.2
CN(C)C(=O)C[C@@H]1C[C@H]2c3cc(NC(=O)NC4CCCC4)ccc3O[C@H]2[C@@H](CO)O1	·	·	·	8.5	·
Cc1ccc(-c2cc(C(=O)NCCCN3CCOCC3)c3ccccc3n2)cc1	0.4	-14.3	27.3	14.5	52.6*
SMILES	Bfl-1 A1 inh	dFosB activator	Vif inh	GSIS activator	Neddylation inh
N#C[C@H]1[C@@H](c2ccccc2C2=CCCCC2)[C@H](CO)N1C(=O)C1CCOCC1	·	·	·	-17.8	·
CC(C)NC(=O)N(C)C[C@H]1Oc2c(NC(=O)NC3CCCCC3)cccc2C(=O)N([C@@H](C)CO)C[C@H]1C	·	·	·	2.5	·
Cc1cc(/C=c2\sc3nc4ccccc4n3c2=O)c(C)n1-c1ccc(C(=O)O)cc1	·	-2.8	-14.2	-2.5	40.4*
CCCS(=O)(=O)N1CCCC(C(=O)NCCCN2CCN(c3ccccc3F)CC2)C1 (stereo unspecified)	1.3	-3.3	59.0*	-4.1	-1.3
COc1ccc2c3c([nH]c2c1)[C@@H](CO)N(C(=O)Nc1ccc(F)cc1)CC31CCN(C(=O)c2ccccn2)CC1	·	·	·	-14.0	·
C[C@@]12C(=O)Nc3ccc(Br)cc3C(=O)N1[C@H]1c3cc(Cl)ccc3OC[C@@H]1[C@@H]2c1ccccc1	0.6	24.6*	-7.7	·	-239.8
CCOC(=O)C1CCN(C(=O)c2ccc3c(=O)n4nc(Nc5cc(C)ccc5C)sc4nc3c2)CC1	0.0	14.7	-4.1	-17.6	21.5
COc1ccc(-c2nnc(SCC(=O)N3CCCC3)o2)cc1OC	0.0	·	·	·	·
O=C(Nc1nc2ccccc2n1Cc1ccc(Cl)cc1)c1ccco1	1.1	-1.2	5.9	47.5*	-113.7
COc1cc(S(=O)(=O)NCc2ccncc2)c(OC)cc1C	0.6	7.9	51.0*	17.3	-6.6
COc1ccc(-c2nnc(SCC(=O)N3CCCc4ccccc43)o2)cc1OC	-0.2	-4.2	61.2*	·	-2.5
O=C(Nc1cnccn1)Nc1ccccc1Cl	-3.8	14.5	51.4*	1.7	-3.2
C[C@@H]1CCCCO[C@H](CN(C)Cc2ccccc2)[C@@H](C)CN([C@@H](C)CO)C(=O)c2cc(NC(=O)Nc3ccc4c(c3)OCO4)ccc2O1	·	·	·	-29.0	·
Cc1cc(C)nc(NC(=O)c2ccc(Cl)cc2Cl)n1	-1.1	-6.7	28.5	68.1*	-3.3
O=C(COC(=O)C(Cc1ccccc1)NC(=O)c1cccs1)NCc1ccccc1 (stereo unspecified)	-0.3	-9.4	59.2*	-42.8	-16.2
COCC(=O)N1CC(=O)N2[C@H](CO)[C@H](c3ccc(C#CC(C)C)cc3)[C@@H]2C1	·	·	·	-5.2	·
COCC#Cc1ccc2c(c1)O[C@@H](CN(C)S(=O)(=O)c1ccc(F)cc1)[C@H](C)CN([C@@H](C)CO)S2(=O)=O	·	·	·	-14.7	·
Cc1ccc(C)c(NC(=O)CC2Sc3ccccc3NC2=O)c1 (stereo unspecified)	·	0.5	-2.5	·	-5.7
COc1ccc(-c2cc(C(F)(F)F)nc(S(=O)(=O)CCCC(=O)Nc3cc(C)on3)n2)cc1OC	·	-4.6	88.6*	5.9	·
COc1ccc(Br)cc1C(=O)Nc1cc(C)cc(C)c1	-0.2	-7.7	17.5	81.7*	-2.2
CCn1cc(S(=O)(=O)NCCc2ccc(OC)c(OC)c2)cn1	-0.3	-2.6	7.4	48.3*	-0.9
COc1ccc(/C=C2\SC(=S)N(CCC(=O)Nc3ccc(O)cc3)C2=O)cc1	-0.2	34.3*	-2.3	-1.1	-2.6
COc1ccc(CC(=O)O/N=C(\N)c2ccccc2)cc1OC	0.8	-5.7	-6.6	50.8*	-0.8
CCOc1ccc(OCc2ccc(C(=O)NN=Cc3ccc[nH]3)cc2)cc1	9.7*	-10.7	-6.8	-1.9	29.7
Cc1c(OCC(=O)NCc2ccccn2)ccc2c3c(c(=O)oc12)CCCC3	0.5	-22.7	-1.4	41.1*	-11.7
